In all, about 1,400 compounds went through this assay and about 380 (27%) were called active. The list shows a part of the results. Unmarked numbers belong to inactive results.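 The calls were made as follows: active = mean inhibition above 50% across duplicate retests at 10 µM; inactive = the rest.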
experiment: yeast NALP1 reporter signal suppression – S. cerevisiae, luminescence, single concentration, NALP1 inhibitor project, confirmation (AID 488841);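 also: plate controls were DMSO in galactose medium for no effect and cells in plain SD medium for full effect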; conditions: S. cerevisiae NALP1/ASC/Caspase-1 reporter, beta-gal luminescence; at 10 µM; active compounds read high

Row | SMILES | inhibition
1 | CCOc1ccc(NC(=O)c2cc3c(C)nc4ccccc4c3o2)cc1 | 17.3%
2 | O=C(c1ccccc1-c1ccccc1)N1CCN(c2ccccn2)CC1 | 29.1%
3 | COc1ccc2c(c1)NC(=O)CC(c1ccccc1)=N2 | 43.5%
4 | C=CCCCCc1nc2ccccc2c(=O)n1N | 33%
5 | COc1ccc(NC(=O)N2CCC(CO)(CC3CCCCO3)CC2)c(OC)c1 (centres undefined) | 29.4%
6 | N#Cc1ccc(Oc2nc(Nc3ccc(F)cc3)nc(N3CCCC3)n2)cc1 | 29.6%
7 | COc1cc(/C=C/C(=O)Nc2ccc(C)cc2)cc(OC)c1OC | 33.6%
8 | OCCCN=c1cc(-c2ccccc2)oc2ccc(Cl)cc12 | 43.6%
9 | O=C(Cc1coc2cc3c(cc12)CCC3)NCC1(N2CCCCC2)CCCCC1 | 22.9%
10 | CC1=C/C(=N\OS(=O)(=O)c2ccccc2)C(C(C)C)=CC1=O | 88.5% (active)
11 | O=C1C2C(C(=O)N1/N=C/c1cc(Br)cc([N+](=O)[O-])c1O)C1C=CC2C12CC2 (centres undefined) | 59.4% (active)
12 | CCOC(=O)c1cc(-c2ccccc2)n(CC(=O)Nc2ccc(OC)c(OC)c2)c1C | 25.8%
13 | COC(=O)/C=C\C(=O)Nc1cccc([N+](=O)[O-])c1 | 51.5% (active)
14 | CN1CCc2cccc3c2[C@@H]1Cc1ccc(O)c(O)c1-3 | 71.3% (active)
15 | CCOC(=O)c1ccc(N2C(=O)CC(N3CCCC(C)C3)C2=O)cc1 (centres undefined) | 35.9%
16 | O=C(CCc1nc2ccccc2s1)Nc1ccccc1 | 77.9% (active)
17 | COc1ccc(OCC(=O)NC(=S)N2CCCc3ccccc32)cc1 | 28.5%
18 | COc1ccc(/C=N/OC(=O)Nc2ccccc2)cc1[N+](=O)[O-] | 23.2%
19 | CCOC(=O)c1cc([N+](=O)[O-])c([N+](=O)[O-])cc1NC(C)=O | 24.9%
20 | O=C(O)c1ccc2c(c1)N(Cc1cccc(F)c1)C(=O)CS2 | 19%
21 | COc1ccc(NCc2ccc([N+](=O)[O-])s2)c(OC)c1 | 49.1%
22 | CC(C)C(NS(=O)(=O)c1ccc2c(c1)oc(=O)n2C)C(=O)N1CCN(C2CCCCC2)CC1 (centres undefined) | 25.9%

Row | SMILES | inhibition
23 | Cc1cc(C)cc(NS(=O)(=O)c2ccc(NC(=O)C3CCCCC3C(=O)O)cc2)c1 (centres undefined) | 35.4%
24 | Cn1c2c(c(=O)n(C)c1=O)C(NC(=O)C(C)(C)C)(C(F)(F)F)C(=O)N2 (centres undefined) | 24.3%
25 | Cc1ccc(NC(=O)c2cccc(S(=O)(=O)N(C)c3ccccc3)c2)cc1S(=O)(=O)N1CCOCC1 | 28.9%
26 | O=c1c(O)c(-c2cccs2)oc2ccccc12 | 78% (active)
27 | COc1ccc(CN2CC(C(=O)NCCN3CCN(c4ccccc4F)CC3)CC2=O)cc1 (centres undefined) | 32%
28 | Cc1cc(N/N=C/c2cccc(Cl)c2)nc(NCc2ccccc2)n1 | 44.8%
29 | O=S(=O)(Nc1ccncc1Cl)c1ccccc1 | 27.6%
30 | c1ccc2sc(Sc3ncnc4sccc34)nc2c1 | 44.2%
31 | N#CC1(C#N)CC(C=O)=C(N)C1(C#N)CC(=O)C12CC3CC(CC(C3)C1)C2 (centres undefined) | 36.1%
32 | CCN1/C(=C/C=C/C=C/c2sc3ccccc3[n+]2CC)Sc2ccccc21 | 51% (active)
33 | NC(C(=O)O)C1CC(Cl)=NO1 (centres undefined) | 24.8%
34 | Cn1c(SCC(=O)NC(c2ccccc2)c2ccccc2)nnc1-c1cccs1 | 34%
35 | COc1ccc(/C=C\c2onc(C)c2S(=O)(=O)N2CCC(C(=O)NCc3ccco3)CC2)cc1 | 41.2%
36 | CC(C)NCCOCCOc1ccc(Cl)cc1Br | 35.1%
37 | CCCC(=O)c1ccc(-c2ccccc2)cc1 | 52.4% (active)
38 | COc1ccc2oc(=Nc3ccccc3)c(-c3nc4ccccc4[nH]3)cc2c1 | 38%
39 | O=C(COC(=O)CCSc1ccccc1)NCc1ccccc1Cl | 22.2%
40 | Cc1ccc(C(=O)NCc2ccco2)cc1S(=O)(=O)Nc1cccc(Cl)c1 | 25.1%
41 | CCOCC(O)CNC(=O)c1ccc(OC2CCN(C(=O)c3cccnc3)CC2)cc1 (centres undefined) | 29.6%
42 | OCCN(CCO)c1ncnc2c1oc1ccc(Br)cc12 | 31.3%
43 | O=C1S/C(=C\c2ccc(N3CCOCC3)o2)C(=O)N1c1ccccc1 | 45.5%
44 | O=C(Nc1nccs1)c1sc2ccccc2c1Cl | 61.4% (active)

Row | SMILES | inhibition
45 | Cc1sc(NC(=O)c2ccco2)nc1-c1ccccc1 | 73% (active)
46 | c1cc2c3c(cccc3c1)NC1(CCCCCC1)N2 | 13.9%
47 | Cc1ccsc1/C=N/n1c(-c2ccccn2)n[nH]c1=S | 37.9%
48 | O=C(c1ccc(COc2ccccc2Br)cc1)N1CCCCC1 | 36.5%
49 | CSc1ccc(C(=O)C2CCCN(C(=O)c3ccc4c(c3)no[n+]4[O-])C2)cc1 (centres undefined) | 18.6%
50 | CCCNC(=O)c1nnsc1S(=O)(=O)c1ccc(Cl)cc1 | 95% (active)
51 | CCOC(=O)C1CCCN(Cc2ccc(OCC)cc2)C1 (centres undefined) | 41.2%
52 | CCCCCCCCCCCCCCCC[n+]1cccc2ccccc21 | 95% (active)
53 | O=C(Cn1nnc2ccccc21)OCC(=O)c1ccc(Cl)cc1 | 40.5%
54 | O=C(c1ccco1)N1CCN(Cc2cn[nH]c2-c2cccc3ccccc23)CC1 | 25.2%
55 | CCCCCCCCCCCCCCCC[n+]1ccc(C(N)=O)cc1 | 81.4% (active)
56 | COc1ccc2[nH]c(C)c(CCNC(=S)Nc3cc(C)cc(C)c3)c2c1 | 30%
57 | CCOC(=O)C1C(=O)Oc2ccc3ccccc3c2C1C1CCOC1=O (centres undefined) | 19.4%
58 | COc1cc(OC)nc(-n2ncc(Br)c(Br)c2=O)n1 | 50% (active)
59 | COc1ccc(CN2CCNC(=O)C2CC(=O)N(Cc2nccn2C)C(C)C)c(OC)c1 (centres undefined) | 14.8%
60 | CC(NCCC(c1ccccc1)c1ccccc1)c1ccccc1 (centres undefined) | 50.5% (active)
61 | Cc1ccc(C(C)C)cc1OCCN1CCCC1 | 40.4%
62 | COc1cc(C(=O)CCN2CCC(c3ccccc3)C2)cc(OC)c1OC (centres undefined) | 41%
63 | O=C(COC(=O)c1ccc(-c2ccc([N+](=O)[O-])cc2)o1)NC(=O)NC1CCCCC1 | 37.8%
64 | Cc1cc(C)n(CCOc2ccc(Cl)cc2Cl)n1 | 53.1% (active)
